RecA intein inh = blocks M. tuberculosis RecA intein splicing | inhibition, % (test concentration not listed) | P9WHJ3 | actives 0.75% (n = 290,000) | cell-free RecA intein splicing, fluorescence; in the data active = inhibition above about 30%;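 note: 0% = vehicle wells and 100% = reference inhibitor control wells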
SSB-PriA inh = blocks PriA binding to SSB C-terminal tail; AlphaScreen SSBct-PriA binding, biotinylated peptide; inhibition, % at 33 µM; actives 0.6% (n = 430,000); AID 1272365; in the data active = inhibition mostly above about 37%, no sharp cut-off; inactive = mostly below about 20%;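 note: plate controls were negative control peptide for no effect and reference peptide for full effect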
PrP 5UTR inh = inhibition of PrP 5' UTR reporter expression; cell-based PrP 5' UTR mRNA reporter, plate reader; inhibition, % (no concentration beside the values); actives 0.35% (n = 340,000); in the data active = inhibition above about 52%; note: 0 = median of the neutral control wells
PrPC surface inh = cell surface PrPC inhibition, primary TR-FRET screen | P04156 | TR-FRET read-out | inhibition, % at 13.8 µM | actives 0.43% (n = 370,000) | AID 720596; in the data active = inhibition above about 24%; note: 0% = median of the test wells and 100% = reference compound wells
PfHsp40 rescue = rescue of PfHsp40-mediated yeast toxicity | AID 504582 | actives 0.68% (n = 340,000) | S. cerevisiae expressing PfHsp40, growth rescue, ATP luminescence | growth rescue, % at 12.5 µM; in the data active = growth rescue above about 28%, passing the limit was not always enough;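 note: yeast W303a lacking pdr1 and pdr3 grown in galactose medium; growth measured after three days at 30 °C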
BJeLR lethal = BJeLR cell viability loss; actives 0.17% (n = 300,000); BJeLR (HRASV12) viability, CellTiter-Glo ATP luminescence, 48 h; inhibition, % (no concentration beside the values); in the data active = inhibition above about 50%
PrPC confirm = confirmation of inhibitors of cell surface human prion protein. shares compounds with PrPC surface inh. cell surface PrPC level, TR-FRET. inhibition, % at 13.8 µM. actives 65% (n = 1,500); in the data active = inhibition above about 25%
LD9 tox = kills or reduces viability of LD9 cells in PrPc counter-screen; AID 743201; shares compounds with PrPC surface inh; actives 29% (n = 1,500); LD9 cells cytotoxicity, luminescence viability; inhibition, % at 13.8 µM; in the data active = inhibition above about 9.5%
An asterisk follows results filed as active; ? = inconclusive; nt = not tested or not shown. An excerpt weighted towards active compounds, which were near 1.9% of everything screened.

SMILES	RecA intein inh	SSB-PriA inh	PrP 5UTR inh	PrPC surface inh	PfHsp40 rescue	BJeLR lethal	PrPC confirm	LD9 tox
CC(=O)N1CCN(C(=O)c2cc(C)nc3ccccc23)CC1	1	-5	-14	-1	0	4	nt	nt
O=C(Nc1ccc(F)cc1)Nc1cc(OCC(F)(F)F)cc(OCC(F)(F)F)c1	3	-20	-4	44*	-1	11	44*	27*
CCC(C)C(NC(=O)CCCNC(=O)CCC(=O)OC1O[C@H]2OC3(C)CC[C@H]4[C@H](C)CCC(C1C)C24OO3)C(=O)O (stereo partly specified)	1	nt	-14	28*	2	2	31*	22*
Cc1nnc(NC(=O)c2cccn(Cc3c(F)cccc3Cl)c2=O)s1	nt	-5	nt	nt	nt	nt	nt	nt
CC(=O)c1cnc(Nc2cccc(Cl)c2Cl)s1	0	-8	-46	26*	0	-3	18	-7
CCN(CC)C(=O)CSc1nc(O)c(Cc2ccccc2)c(=O)n1-c1ccccc1	2	-15	-15	60*	1	0	53*	-7
COc1cccc2sc3cc(NCc4ccc(C)o4)ccc3c(=O)c12	nt	7	-39	37*	1	nt	83*	3
Cn1c(=O)c2c(nc(CN3CCc4ccccc4C3)n2Cc2ccccc2F)n(C)c1=O	7	-2	-5	27*	1	2	-2	-3
COc1ccc2[nH]c3c(=S)nc[nH]c3c2c1	0	-3	-25	85*	0	4	104*	1
CCCOP(=O)(OCCC)c1nc(-c2ccccc2)oc1NCc1ccccc1	0	-14	-8	28*	0	6	14	-6
CC1CCC(NC(=O)CNC(=O)Cc2cccc3ccccc23)CC1 (stereo unspecified)	nt	-12	-10	31*	0	-10	0	-5
COc1ccc(CCNC(=O)CCc2cc(OC)c(OC)c(OC)c2)cc1	1	7	-23	-4	0	-3	nt	nt
C=C1C(C)C2C(Cc3ccccc3)NC(=O)C23OC(=O)/C=C/C(O)CCCC(C)C/C=C/C3C1O (stereo unspecified)	nt	-7	14	26*	-2	nt	17	14*
S=c1nc[nH]c2c1cnn2-c1ccccc1	-6	-21	-12	36*	14	-2	43*	-1
Cc1cccc(NC(=O)CSc2nnc(-c3ccncc3)n2CC2CCCO2)c1 (stereo unspecified)	-2	5	8	60*	1	-16	4	-7
CCCCCCCCCCCCN1[C@@H](CC(=O)OC)c2cc(C(F)(F)F)ccc2S1(=O)=O	3	-11	-20	1	4	-4	nt	nt
CN1OC(Cn2cc(C#N)c(=O)n(C)c2=O)CC1c1ccccc1 (stereo unspecified)	0	-1	-15	25*	0	8	4	1
CN(C)CCCNC(=O)c1ccc(C=NO)nc1	nt	-4	nt	nt	nt	nt	nt	nt
CCSc1nsc(NC(=O)Nc2ccccc2F)n1	-1	-6	-15	12	2	-13	nt	nt
Cc1cccc(NC(=O)C(C)(C)n2nc(-c3ccccc3)ccc2=O)n1	nt	-5	nt	nt	nt	nt	nt	nt
Cn1c(=O)cc(OCCCC(=O)Nc2cc(-c3ccncc3)ccn2)c2ccccc21	nt	nt	nt	27*	nt	nt	35*	13*
O=C(Nc1ccc(Cl)cc1C(=O)c1ccccc1)c1ccco1	0	2	-20	-6	2	-22	nt	nt
NC(=O)C1=C[C@@H](c2coc3ccccc3c2=O)C[C@@H](OCCCCO)O1	0	0	-2	27*	-2	3	32*	-3
COc1ccc(NC(=S)NC(NC(=O)c2cccc(Cl)c2)C(Cl)(Cl)Cl)c([N+](=O)[O-])c1 (stereo unspecified)	24	-3	-20	0	2	-2	nt	nt
CCOc1ccc2c(c1)-c1c(ssc1=S)C(C)(C)N2C(=O)CSC1=NCCS1	27	43	-16	-14	0	-9	nt	nt
SMILES	RecA intein inh	SSB-PriA inh	PrP 5UTR inh	PrPC surface inh	PfHsp40 rescue	BJeLR lethal	PrPC confirm	LD9 tox
COc1ccc2c(c1)CCC1(C)CC(=O)C(Br)=C21 (stereo unspecified)	nt	nt	nt	42*	nt	nt	68*	-4
COc1ccc2nc(/N=C/c3c(C)[nH]n(-c4ccc(C)cc4C)c3=O)sc2c1	5	nt	-31	6	-1	1	nt	nt
COc1cc2c(c(OC)c1OC)-c1ccc(N(C)CC(OC)OC)c(=O)cc1[C@@H](NC(C)=O)CC2	-2	-8	26	-4	11	50	nt	nt
CN1C(=O)C(C)(C)c2cc(S(=O)(=O)N3CCCC3C(=O)NCc3ccc(F)cc3)ccc21 (stereo unspecified)	-1	-12	-26	4	1	3	nt	nt
COc1ccc(/C=C\C(=O)NCc2ccc3c(c2)cc(C)n3C)cc1OC	-3	15	-14	81*	0	-9	59*	-9
Cn1c2ccccc2c2ccccc21	nt	-31	nt	nt	nt	nt	nt	nt
Cc1nc2ccccc2n1CC1CCN(C(=O)Cc2ccc(SC(C)C)cc2)CC1	nt	-15	nt	nt	nt	nt	nt	nt
C/C(N)=C(/C#N)C(=O)CSc1nc2ccccc2c(=O)n1Cc1ccc(C)cc1	nt	2	-6	27*	0	1	7	-2
Cc1cc(Nc2cccc(Cl)c2)nc(-c2ccccc2O)n1	0	-12	-14	1	1	-9	nt	nt
O=C1CCCC2=C1C(c1ccc(Cl)cc1)C1C(=O)c3ccccc3C1=N2 (stereo unspecified)	-4	48	-5	-17	2	1	nt	nt
OCCCCC#Cc1c(-c2ccsc2)sc2ccccc12	21	-14	-12	-5	?	-14	nt	nt
Cc1cc(NC(=O)Cn2nc(-c3ccccn3)n(C)c2=O)no1	nt	-8	nt	nt	nt	nt	nt	nt
Cc1c(OCC(N)=O)ccc2c(-c3ccccc3)cc(=O)oc12	-2	-10	-22	27*	0	8	-9	-3
CC(NC(=O)c1cc(COc2ccc3ncccc3c2)on1)c1ccc(F)cc1 (stereo unspecified)	1	1	-1	33*	-1	8	34*	11*
NS(=O)(=O)c1ccc(CCNC(=O)CSc2ncnc3ccccc23)cc1	4	-14	-18	27*	1	1	45*	2
Cc1cc(C)n(-c2cc(N3CCC[C@H](C(=O)NCCC4=CCCCC4)C3)ncn2)n1	nt	0	nt	nt	nt	nt	nt	nt
Fc1ccc2cnc(-c3ccccc3)c(-c3cccc(C(F)(F)F)c3)c2c1	nt	-1	-23	1	-2	nt	nt	nt
Cc1ccc(-n2nc3c(c2NC(=O)C(C)(C)C)CSC3)c(C)c1	-1	-8	-31	-10	1	2	nt	nt
O=C(NCc1cccnc1)C(=O)NCC(c1ccco1)N1CCc2ccccc21 (stereo unspecified)	nt	27	nt	nt	nt	nt	nt	nt
COc1ccc(NC(=O)c2ccccc2)c([N+](=O)[O-])c1	-1	4	-63	-21	0	-9	nt	nt
CCOc1cc(C2Nc3ccccc3C(=O)N2c2ccccc2)c(Br)cc1OCC(=O)O (stereo unspecified)	-9	-10	-14	93*	0	9	63*	-4
Cc1cccc(Nc2nc(-c3c(C)nc4ccccn34)cs2)c1	3	15	-35	14	1	15	nt	nt

Source: PubChem (several laboratories)
